Test results taken from PubChem BioAssay AID1159580 (chemical genetic matrix, 2015).
“And” between values parts separate entries of the source, which are not always exact repeats. Equal values may be shown once. The whole screen tested about 5,500 compounds, of which about 2,000 (36%) were called active. Inconclusive results (about 18%) are left out. No stated cut-off is given here; in the data, active means normalized growth mostly below about 0.91 (no sharp cut-off); inconclusive means no clear call, values can overlap the other calls; inactive means mostly above about 0.92. The list shows a part of the results.

Assay: chemical genetic growth profiling, strain panel (AID 1159580);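 further: tested at 20 µM; growth read once vehicle control cultures reached saturation at 30 °C; 1 = growth at the plate median or of vehicle wells; lower values mean less growth of the strain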
Details: growth OD

Measured: normalized growth

O=c1[nH]oc2c1CCNC2
inactive: S. cerevisiae deletion strains, locus YKL009W, strain mrt4, hits give low values 0.992 | S. cerevisiae deletion strains, locus YKL068W, hits give low values 0.982 | S. cerevisiae deletion strains, locus YKL085W, strain MDH1 (second series), hits give low values 1.03 | S. cerevisiae deletion strains, locus YKL085W, strain MDH1, hits give low values 1.03 | S. cerevisiae deletion strains, locus YKL160W, strain elf1, hits give low values 0.99 | S. cerevisiae deletion strains, locus YKL190W, strain CNB1, hits give low values 1.01 | S. cerevisiae deletion strains, locus YKR001C, strain vps1, hits give low values 0.977 | S. cerevisiae deletion strains, locus YKR026C, strain gcn3, hits give low values 1 | S. cerevisiae deletion strains, locus YKR091W, strain srl3, hits give low values 1 | S. cerevisiae deletion strains, locus YLL001W, strain dnm1, hits give low values 0.973 | S. cerevisiae deletion strains, locus YLL026W, hits give low values 0.989 | S. cerevisiae deletion strains, locus YLL041C, strain sdh2, hits give low values 1.01 | S. cerevisiae deletion strains, locus YLR027C, strain aat2, hits give low values 0.99 | S. cerevisiae deletion strains, locus YLR039C, strain RIC1, hits give low values 1.01 | S. cerevisiae deletion strains, locus YLR058C, strain SHM2, hits give low values 0.999 | S. cerevisiae deletion strains, locus YLR102C, strain apc9, hits give low values 0.982 | S. cerevisiae deletion strains, locus YLR113W, strain HOG1, hits give low values 0.974 | S. cerevisiae deletion strains, locus YLR221C, strain rsa3, hits give low values 0.999 | S. cerevisiae deletion strains, locus YLR258W, strain gsy2, hits give low values 1 | S. cerevisiae deletion strains, locus YLR262C, strain YPT6 (second series), hits give low values 1 | S. cerevisiae deletion strains, locus YLR262C, strain YPT6, hits give low values 0.993 | S. cerevisiae deletion strains, locus YLR268W, strain sec22, hits give low values 1.01 | S. cerevisiae deletion strains, locus YLR320W, strain mms22, hits give low values 1.01 | S. cerevisiae deletion strains, locus YLR330W, strain CHS5, hits give low values 0.986 | S. cerevisiae deletion strains, locus YLR342W, strain FKS1 (second series), hits give low values 0.989 | S. cerevisiae deletion strains, locus YLR342W, strain FKS1, hits give low values 0.975 | S. cerevisiae deletion strains, locus YLR357W, strain rsc2, hits give low values 0.957 | S. cerevisiae deletion strains, locus YLR370C, strain arc18, hits give low values 1 | S. cerevisiae deletion strains, locus YLR371W, strain rom2, hits give low values 0.975 | S. cerevisiae deletion strains, locus YLR384C, strain iki3, hits give low values 0.999 | S. cerevisiae deletion strains, locus YLR418C, strain cdc73, hits give low values 1.05 | S. cerevisiae deletion strains, locus YML016C, strain PPZ1, hits give low values 1.01 | S. cerevisiae deletion strains, locus YML032C, strain rad52, hits give low values 0.954 | S. cerevisiae deletion strains, locus YML120C, strain ndi1, hits give low values 0.993 | S. cerevisiae deletion strains, locus YML124C, strain tub3, hits give low values 0.987 | S. cerevisiae deletion strains, locus YMR058W, strain fet3, hits give low values 1.01 | S. cerevisiae deletion strains, locus YMR078C, strain ctf18, hits give low values 0.97 | S. cerevisiae deletion strains, locus YMR125W, strain sto1, hits give low values 0.989 | S. cerevisiae deletion strains, locus YMR129W, hits give low values 0.996 | S. cerevisiae deletion strains, locus YMR205C, strain PFK2, hits give low values 0.992 | S. cerevisiae deletion strains, locus YMR223W, strain ubp8, hits give low values 0.967 | S. cerevisiae deletion strains, locus YMR231W, strain pep5, hits give low values 0.995 | S. cerevisiae deletion strains, locus YMR263W, strain SAP30, hits give low values 1.02 | S. cerevisiae deletion strains, locus YMR307W, strain GAS1, hits give low values 1.06 and 0.998 | S. cerevisiae deletion strains, locus YNL067W, strain RPL9B, hits give low values 1.03 | S. cerevisiae deletion strains, locus YNL071W, strain lat1, hits give low values 1.01 | S. cerevisiae deletion strains, locus YNL128W, strain TEP1, hits give low values 1.03 | S. cerevisiae deletion strains, locus YNL153C, strain GIM3, hits give low values 1.03 | S. cerevisiae deletion strains, locus YNL175C, strain NOP13, hits give low values 1.02 | S. cerevisiae deletion strains, locus YNL183C, strain NPR1, hits give low values 0.924 | S. cerevisiae deletion strains, locus YNL197C, strain WHI3, hits give low values 1.05 | S. cerevisiae deletion strains, locus YNL209W, strain ssb2, hits give low values 0.999 | S. cerevisiae deletion strains, locus YNL224C, strain SQS1, hits give low values 1.02 | S. cerevisiae deletion strains, locus YNL233W, strain BNI4, hits give low values 1.04 | S. cerevisiae deletion strains, locus YNL248C, strain rpa49, hits give low values 1.01 | S. cerevisiae deletion strains, locus YNL250W, strain rad50, hits give low values 0.966 | S. cerevisiae deletion strains, locus YNL271C, strain bni1, hits give low values 0.989 | S. cerevisiae deletion strains, locus YNL298W, strain CLA4, hits give low values 0.962 | S. cerevisiae deletion strains, locus YNL307C, strain MCK1, hits give low values 0.988 | S. cerevisiae deletion strains, locus YNL322C, strain KRE1 (second series), hits give low values 0.995 | S. cerevisiae deletion strains, locus YNL322C, strain KRE1, hits give low values 0.999 | S. cerevisiae deletion strains, locus YNR049C, strain mso1, hits give low values 1 | S. cerevisiae deletion strains, locus YNR052C, strain pop2, hits give low values 0.955 | S. cerevisiae deletion strains, locus YOL006C, strain TOP1, hits give low values 1.09 | S. cerevisiae deletion strains, locus YOL012C, strain htz1 1.13 | S. cerevisiae deletion strains, locus YOL147C, strain pex11, hits give low values 0.979 | S. cerevisiae deletion strains, locus YOR001W, strain rrp6, hits give low values 0.991 | S. cerevisiae deletion strains, locus YOR061W, strain CKA2, hits give low values 1 | S. cerevisiae deletion strains, locus YOR069W, strain VPS5, hits give low values 0.993 | S. cerevisiae deletion strains, locus YOR070C, strain gyp1, hits give low values 0.999 | S. cerevisiae deletion strains, locus YOR080W, strain dia2, hits give low values 0.998 | S. cerevisiae deletion strains, locus YOR083W, strain WHI5 (second series), hits give low values 1 | S. cerevisiae deletion strains, locus YOR083W, strain WHI5, hits give low values 0.976 | S. cerevisiae deletion strains, locus YOR106W, strain vam3, hits give low values 1 | S. cerevisiae deletion strains, locus YOR136W, strain idh2, hits give low values 0.975 | S. cerevisiae deletion strains, locus YOR144C, strain elg1, hits give low values 0.989 | S. cerevisiae deletion strains, locus YOR184W, strain ser1, hits give low values 0.955 | S. cerevisiae deletion strains, locus YOR231W, strain MKK1, hits give low values 1.01 | S. cerevisiae deletion strains, locus YOR265W, strain rbl2, hits give low values 0.994 | S. cerevisiae deletion strains, locus YOR270C, strain vph1, hits give low values 1.04 | S. cerevisiae deletion strains, locus YOR290C, strain snf2, hits give low values 0.995 | S. cerevisiae deletion strains, locus YOR316C, strain cot1, hits give low values 0.995 | S. cerevisiae deletion strains, locus YPL051W, strain arl3, hits give low values 0.996 | S. cerevisiae deletion strains, locus YPL055C, strain LGE1, hits give low values 1.07 and 1.01 | S. cerevisiae deletion strains, locus YPL078C, strain atp4, hits give low values 0.992 | S. cerevisiae deletion strains, locus YPL106C, strain sse1, hits give low values 0.985 | S. cerevisiae deletion strains, locus YPL240C, strain hsp82, hits give low values 1.01 | S. cerevisiae deletion strains, locus YPL241C, strain CIN2, hits give low values 0.996 | S. cerevisiae deletion strains, locus YPL256C, strain CLN2, hits give low values 1.01 | S. cerevisiae deletion strains, locus YPR119W, strain clb2, hits give low values 0.985 | S. cerevisiae deletion strains, locus YPR141C, strain kar3, hits give low values 0.972 | S. cerevisiae deletion strains, locus YPR163C, strain tif3, hits give low values 0.968 | S. cerevisiae deletion strains, locus YPR167C, strain met16, hits give low values 0.993 | S. cerevisiae deletion strains, strain wtn01, hits give low values 1.01 | S. cerevisiae strains, strain wild type, hits give low values 0.998
